A selection: hits, their analogues and other compounds. The true share with any hit is near 2.2%.
PAX8 inh HTS: inhibitors of PAX8-driven TPO luciferase reporter, primary screen, RMG-I cells, single concentration. SteadyGlo, 24 h. hit rate 1.2% among 360,000. inhibition, % at 12.6 µM;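 active means mean replicate inhibition at least 60% with every replicate also reaching 60%; inconclusive means only one of the two criteria is met; inactive means mean below 60% and not all replicates reaching 60%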;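 further: luciferase light reporting Pax8 driven TPO promoter activity; plate controls were median of neutral control wells for no effect and mitoxantrone controls for full effect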
Shn3 inh set2: reduction of Shn3 3'UTR firefly luciferase signal, primary screen, Schnurri-3 inhibitor project, cell-based, Clone20 osteoblasts, set 2. Clone20 osteoblast Shn3 3'UTR firefly luciferase, 24 h. inhibition, % at 12.5 µM. hit rate 0.52% among 360,000;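 active means mean inhibition of at least 75% with every replicate also reaching 75%; inconclusive means mean inhibition at least 75% but some replicate below; inactive means mean inhibition below 75%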;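 further: 0% = median of neutral control wells and 100% = pilot-screen positive control compound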
LGR2 antag: inhibitors of bursicon-induced LGR2 CRE-luciferase signal, primary screen, cell-based, HEK293, CRE-luciferase reporter, bursicon stimulation; bursicon-stimulated, 4 h; inhibition, % at 9.99 µM; hit rate 0.35% among 380,000; AID 720647, 2013;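 active means drop in luminescence signal, shown as inhibition above about 50% in the replicate tests, limit read from the data, passing the limit was not always enough; inconclusive means probably only some replicates passing the limit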;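 further: agonist challenge used bursicon conditioned medium at about half maximal strength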
EWS-Fli inh: EWS/Fli-driven NR0B1 reporter inhibitors, primary screen, A673 cells, NR0B1 luciferase, luminescence, MLPCN library. viability-normalised. AID 651661, 2012. hit rate 0.67% among 350,000. inhibition, % at 12.6 µM;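 active means mean inhibition of at least 50% after viability correction, with every replicate also passing that limit; inconclusive means mean reaches 50% but only one of two replicates passes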;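 further: firefly luciferase signal divided by Alamar Blue viability fluorescence both relative to DMSO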
LMP1 NFkB inh: EBV LMP1-driven NF-kappaB luciferase reporter inhibitors, primary screen, cell-based, luminescence, single point; LMP1-induced NF-kappaB luciferase reporter cells; hit rate 0.69% among 350,000; inhibition, % at 12.5 µM; in the data active means inhibition above about 41%; inconclusive means no clear call, values can overlap the other calls;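 further: 0% = neutral control wells and 100% = reference inhibitor control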
MITF TRPM1 inh: inhibitors of MITF-dependent TRPM1 promoter reporter, primary screen, cell-based, SK-MEL-5, single point, luciferase. SK-MEL-5 TRPM1 promoter luciferase, 24 h. inhibition, % at 12.5 µM. hit rate 0.83% among 330,000;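 active means mean inhibition across replicates of 60% or more, whatever share of single replicates reaches that level; inconclusive means some that reach 60%, reason not given; inactive means mean inhibition across replicates below 60%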
Active calls of the source: *; ? = inconclusive; nt = not tested or not shown.

SMILES	PAX8 inh HTS	Shn3 inh set2	LGR2 antag	EWS-Fli inh	LMP1 NFkB inh	MITF TRPM1 inh
Cc1ccc(CN(C)C(=O)c2cccc(S(=O)(=O)N3CCN(c4ccccc4)CC3)c2)cc1	17	78	-5	23	9	22
Cc1cc(/C=N/NC(=O)c2cccc(N(C)C)c2)c(C)n1-c1cc(C(=O)O)cc(C(=O)O)c1	-83	-1	-45	-29	-14	-1
CC(CC(=O)N1CCN(c2cccc(Cl)c2)CC1)S(=O)(=O)c1ccc2c(c1)NC(=O)CO2 (configuration not stated)	37	89*	20	nt	22	25
CN(C)c1cc[n+](CC(=O)Nc2ccc(Cl)c([N+](=O)[O-])c2)cc1	63*	8	2	18	-13	4
N#Cc1c(NC(=O)CSC2=NCCS2)sc2c1CCCC2	nt	-3	nt	nt	4	-24
C[C@@H]1CN([C@H](C)CO)S(=O)(=O)c2ccc(-c3ccccc3F)cc2O[C@H]1CN(C)Cc1ccncc1	nt	nt	-14	60*	nt	nt
C[C@@H]1CN([C@H](C)CO)C(=O)c2cc(NC(=O)Nc3ccccc3)ccc2O[C@@H](C)CCCCO[C@H]1CN(C)C(=O)Nc1ccc(C(F)(F)F)cc1	84*	nt	6	24	nt	nt
CC(C)C(CCNC1CCN(C)CC1)c1ccc(Cl)cc1 (configuration not stated)	19	11	-9	26	-23	90*
Cc1csc(CNc2ncnc3ccc(-c4ccoc4)cc23)c1	-9	-3	?	4	38	-11
COc1ccc(S(=O)(=O)Cc2ccc(C(=O)NCc3ccccc3)o2)cc1	4	11	4	2	-6	7
CCCn1c(=O)n(C)c(=O)c2c(SCC(=O)NC34CC5CC(CC(C5)C3)C4)nc(CC(C)C)nc21	5	0	-8	19	-39	68*
C[C@@H]1CN([C@H](C)CO)S(=O)(=O)c2ccc(C#CCN(C)C)cc2O[C@H]1CN(C)Cc1ccccn1	nt	nt	1	13	nt	nt
O=C(Nc1cc(Cl)ccc1F)c1ccc(-n2cncn2)c([N+](=O)[O-])c1	-8	-16	-4	-7	0	-3
Cc1ccc(S(=O)(=O)N2c3ccccc3-c3c(ssc3=S)C2(C)C)cc1	-9	13	nt	-2	58*	9
COc1ccc(C#Cc2ccc([C@H]3[C@@H](CO)N4CCCCN(C(=O)Nc5cccc(F)c5)C[C@H]34)cc2)cc1	76*	nt	-32	29	nt	nt
Cc1ccc(S(=O)(=O)n2cc(-c3ccccc3)c(N)n2)cc1	nt	12	7	nt	-4	4
COc1ccc(/C=C/CN2CCN(Cc3ccccc3)C(CCO)C2)cc1 (configuration not stated)	-16	2	12	0	51*	-3
CCc1ccc(/C=C/C(=O)C2C(=O)c3ccccc3C2=O)cc1	nt	-31	62*	nt	51*	-10
COc1ccccc1N1CCN(Cc2ccc(OC)c(OC)c2OC)CC1	11	19	nt	nt	5	-2
CCCC#Cc1ccc(CC[C@H]2O[C@H]3CC[C@H](CO)O[C@H]3C[C@@H]2n2cc(C(C)(C)O)nn2)cc1	-18	nt	nt	nt	nt	nt
COCC(=O)Nc1ccc2c(c1)[C@H]1C[C@@H](CC(=O)NCc3ccccn3)O[C@@H](CO)[C@H]1O2	-17	nt	-4	8	nt	nt
CCN(CC)C(=O)c1oc2ccc(S(=O)(=O)N3CC(C)CC(C)C3)cc2c1C (configuration not stated)	46	91*	24	49	8	32
Cc1ccc(/C=N/NC(=O)c2n[nH]c3c2CCCC3)cc1	?	-54	-21	40	nt	nt
O=C(COC(=O)/C=C/c1ccc(F)cc1)Nc1ccc2[nH]c(=O)[nH]c2c1	6	-4	-1	3	-3	-7
CN1CCN(Cc2c(C(=O)N/N=C/c3cccc(Br)c3)nnn2-c2nonc2N)CC1	51	-1	-1	52*	0	77*
SMILES	PAX8 inh HTS	Shn3 inh set2	LGR2 antag	EWS-Fli inh	LMP1 NFkB inh	MITF TRPM1 inh
Cc1cc(O)c(C(C)C)cc1C1(c2cc(C(C)C)c(O)cc2C)OC(=O)c2ccccc21	89*	40	70*	29	4	57
Cc1cnc(NC(=O)CSc2nnc(C)n2N)s1	130*	-20	nt	11	-2	1
CCN(CC)c1ccc(CNc2nc3ccccc3n2CCN2CCCCC2)cc1	16	92*	47	29	1	-1
C[C@@H]1CN([C@@H](C)CO)C(=O)Cc2cc(NS(=O)(=O)c3ccc(F)cc3)ccc2O[C@@H]1CN(C)Cc1ccc(-c2ccccc2)cc1	-21	nt	-13	35	nt	nt
CCCOc1ccc(/C=N/Nc2cc(N3CCOCC3)ncn2)c(O)c1	54	90*	9	15	2	24
COc1ccc(CNc2ncnc3c2[nH]c2ccccc23)cc1	-16	89*	22	6	nt	nt
N#CCCN(Cc1ccccc1)C(=S)Nc1ccc(F)cc1	12	nt	nt	2	-31	-12
CCC(=O)N1CCN(c2ccc(Cl)cc2NC(=O)c2ccc([N+](=O)[O-])o2)CC1	27	-30	-3	27	-23	67*
COc1ccccc1N1CCN(c2ccc(-c3ccccc3)nn2)CC1	nt	-3	nt	nt	70*	40
C[C@@H]1CN([C@H](C)CO)C(=O)Cc2cc(NS(=O)(=O)c3cn(C)cn3)ccc2O[C@@H]1CN(C)Cc1ccncc1	15	nt	-15	1	nt	nt
C[C@@H]1CCCCO[C@H](CN(C)Cc2ccc3c(c2)OCO3)[C@@H](C)CN([C@@H](C)CO)C(=O)c2cc(NS(=O)(=O)c3ccc(Cl)cc3)ccc2O1	114*	nt	32	?	nt	nt
O=C(NC(=S)Nc1ncccn1)c1ccccc1Cl	70*	-62	-35	-28	-6	-20
C[C@H](CO)N1C[C@H](C)[C@H](CN(C)C(=O)CCCN(C)C)OCCCC[C@H](C)Oc2ccc(NC(=O)NC3CCCCC3)cc2C1=O	0	nt	8	-6	nt	nt
O=C(CCCN1C(=O)/C(=C\c2cccc(Br)c2)SC1=S)Nc1cccnc1	106*	-1	40	25	14	10
Cc1cccc(C2(c3cccc(C)c3)CC2C(=O)Nc2ccc([N+](=O)[O-])cc2O)c1 (configuration not stated)	95*	73	36	nt	39	66*

High-throughput results (PubChem)
